{
  "source": "paper PMC11006913",
  "assay_in_all_cases": "PBM; 200 nM protein, PBS",
  "conditions_in_all_cases": "dsDNA, one strand shown",
  "key": {"HESX1 [1]": {"target": "HESX1 (Homo sapiens, UniProt Q9UBX0 95-180, R165K)", "sequence (Q9UBX0 95-180 R165K)": "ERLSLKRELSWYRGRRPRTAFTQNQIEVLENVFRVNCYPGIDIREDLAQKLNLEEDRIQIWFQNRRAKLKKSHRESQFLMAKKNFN"}, "PRRX1 [2]": {"target": "PRRX1 (Homo sapiens, UniProt P54821 80-166, F113S)", "sequence (P54821 80-166 F113S)": "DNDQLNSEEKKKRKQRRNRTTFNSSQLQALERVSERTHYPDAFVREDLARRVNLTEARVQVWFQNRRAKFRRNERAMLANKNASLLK"}, "HESX1 [3]": {"target": "HESX1 (Homo sapiens, UniProt Q9UBX0 95-180)", "sequence (Q9UBX0 95-180)": "as the sequence (Q9UBX0 95-180 R165K) above, with K71R counted along it"}, "MSX2 [4]": {"target": "MSX2 (Homo sapiens, UniProt P35548 130-214, R199I)", "sequence (P35548 130-214 R199I)": "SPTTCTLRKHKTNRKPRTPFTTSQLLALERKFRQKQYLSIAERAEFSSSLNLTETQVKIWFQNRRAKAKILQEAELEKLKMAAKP"}, "ALX1 [5]": {"target": "ALX1 (Homo sapiens, UniProt Q15699 118-204, L144V)", "sequence (Q15699 118-204 L144V)": "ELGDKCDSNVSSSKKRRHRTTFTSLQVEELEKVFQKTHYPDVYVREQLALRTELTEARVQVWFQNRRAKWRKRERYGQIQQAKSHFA"}, "ALX1 [6]": {"target": "ALX1 (Homo sapiens, UniProt Q15699 118-204, L144R)", "sequence (Q15699 118-204 L144R)": "as the sequence (Q15699 118-204 L144V) above, with V27R counted along it"}, "PROP1 [7]": {"target": "PROP1 (Homo sapiens, UniProt O75360 56-141)", "sequence (O75360 56-141)": "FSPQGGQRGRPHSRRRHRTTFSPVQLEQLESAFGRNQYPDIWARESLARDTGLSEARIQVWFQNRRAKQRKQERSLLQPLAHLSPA"}, "HESX1 [8]": {"target": "HESX1 (Homo sapiens, UniProt Q9UBX0 95-180, R109Q)", "sequence (Q9UBX0 95-180 R109Q)": "as the sequence (Q9UBX0 95-180 R165K) above, with R15Q, K71R counted along it"}, "PROP1 [9]": {"target": "PROP1 (Homo sapiens, UniProt O75360 56-141, R99H)", "sequence (O75360 56-141 R99H)": "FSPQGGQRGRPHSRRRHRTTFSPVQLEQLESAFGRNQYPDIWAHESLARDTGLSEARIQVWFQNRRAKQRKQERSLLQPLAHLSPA"}, "HESX1 [10]": {"target": "HESX1 (Homo sapiens, UniProt Q9UBX0 95-180, P111T)", "sequence (Q9UBX0 95-180 P111T)": "as the sequence (Q9UBX0 95-180 R165K) above, with P17T, K71R counted along it"}, "PROP1 [11]": {"target": "PROP1 (Homo sapiens, UniProt O75360 56-141, F88S)", "sequence (O75360 56-141 F88S)": "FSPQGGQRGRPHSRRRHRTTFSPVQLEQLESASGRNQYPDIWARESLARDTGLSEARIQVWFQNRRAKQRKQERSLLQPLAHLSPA"}, "MSX2 [12]": {"target": "MSX2 (Homo sapiens, UniProt P35548 130-214, F161Y)", "sequence (P35548 130-214 F161Y)": "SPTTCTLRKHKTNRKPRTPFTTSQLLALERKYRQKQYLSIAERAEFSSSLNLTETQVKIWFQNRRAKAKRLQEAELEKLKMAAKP"}, "HESX1 [13]": {"target": "HESX1 (Homo sapiens, UniProt Q9UBX0 95-180, F115L)", "sequence (Q9UBX0 95-180 F115L)": "as the sequence (Q9UBX0 95-180 R165K) above, with F21L, K71R counted along it"}, "ALX1 [14]": {"target": "ALX1 (Homo sapiens, UniProt Q15699 118-204)", "sequence (Q15699 118-204)": "as the sequence (Q15699 118-204 L144V) above, with V27L counted along it"}, "PRRX1 [15]": {"target": "PRRX1 (Homo sapiens, UniProt P54821 80-166)", "sequence (P54821 80-166)": "as the sequence (P54821 80-166 F113S) above, with S34F counted along it"}, "ALX4 [16]": {"target": "ALX4 (Homo sapiens, UniProt Q9H161 200-286)", "sequence (Q9H161 200-286)": "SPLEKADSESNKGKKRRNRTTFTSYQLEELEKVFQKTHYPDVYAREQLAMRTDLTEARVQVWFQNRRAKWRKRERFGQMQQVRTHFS"}, "ALX4 [17]": {"target": "ALX4 (Homo sapiens, UniProt Q9H161 200-286, Q225E)", "sequence (Q9H161 200-286 Q225E)": "as the sequence (Q9H161 200-286) above, with Q26E counted along it"}},
  "data": [
    {"sequence": "AATTATCA", "values": [
      {"measurement": "binding signal", "setting": "HESX1 [1]", "result": "11.4 upbm affinity estimate (log intensity, higher = more binding, comparable within an allelic series)"},
      {"measurement": "binding signal", "setting": "PRRX1 [2]", "result": "11.2 upbm affinity estimate (log intensity, higher = more binding, comparable within an allelic series)"},
      {"measurement": "binding signal", "setting": "HESX1 [3]", "result": "11.5 upbm affinity estimate (log intensity, higher = more binding, comparable within an allelic series)"},
      {"measurement": "binding signal", "setting": "MSX2 [4]", "result": "12.3 upbm affinity estimate (log intensity, higher = more binding, comparable within an allelic series)"},
      {"measurement": "binding signal", "setting": "ALX1 [5]", "result": "11.3 upbm affinity estimate (log intensity, higher = more binding, comparable within an allelic series)"},
      {"measurement": "binding signal", "setting": "ALX1 [6]", "result": "11.1 upbm affinity estimate (log intensity, higher = more binding, comparable within an allelic series)"},
      {"measurement": "binding signal", "setting": "PROP1 [7]", "result": "11 upbm affinity estimate (log intensity, higher = more binding, comparable within an allelic series)"},
      {"measurement": "binding signal", "setting": "HESX1 [8]", "result": "8.56 upbm affinity estimate (log intensity, higher = more binding, comparable within an allelic series)"},
      {"measurement": "binding signal", "setting": "PROP1 [9]", "result": "10.6 upbm affinity estimate (log intensity, higher = more binding, comparable within an allelic series)"},
      {"measurement": "binding signal", "setting": "HESX1 [10]", "result": "10.1 upbm affinity estimate (log intensity, higher = more binding, comparable within an allelic series)"},
      {"measurement": "binding signal", "setting": "PROP1 [11]", "result": "7.71 upbm affinity estimate (log intensity, higher = more binding, comparable within an allelic series)"},
      {"measurement": "binding signal", "setting": "MSX2 [12]", "result": "13 upbm affinity estimate (log intensity, higher = more binding, comparable within an allelic series)"},
      {"measurement": "binding signal", "setting": "HESX1 [13]", "result": "7.79 upbm affinity estimate (log intensity, higher = more binding, comparable within an allelic series)"},
      {"measurement": "binding signal", "setting": "ALX1 [14]", "result": "12 upbm affinity estimate (log intensity, higher = more binding, comparable within an allelic series)"},
      {"measurement": "binding signal", "setting": "PRRX1 [15]", "result": "13.3 upbm affinity estimate (log intensity, higher = more binding, comparable within an allelic series)"}
    ]},
    {"sequence": "CCCAGTGC", "values": [
      {"measurement": "binding signal", "setting": "HESX1 [1]", "result": "6.38 upbm affinity estimate (log intensity, higher = more binding, comparable within an allelic series)"},
      {"measurement": "binding signal", "setting": "ALX4 [16]", "result": "8 upbm affinity estimate (log intensity, higher = more binding, comparable within an allelic series)"},
      {"measurement": "binding signal", "setting": "ALX4 [17]", "result": "8.11 upbm affinity estimate (log intensity, higher = more binding, comparable within an allelic series)"},
      {"measurement": "binding signal", "setting": "HESX1 [3]", "result": "6.3 upbm affinity estimate (log intensity, higher = more binding, comparable within an allelic series)"},
      {"measurement": "binding signal", "setting": "HESX1 [8]", "result": "6.56 upbm affinity estimate (log intensity, higher = more binding, comparable within an allelic series)"},
      {"measurement": "binding signal", "setting": "HESX1 [10]", "result": "6.45 upbm affinity estimate (log intensity, higher = more binding, comparable within an allelic series)"},
      {"measurement": "binding signal", "setting": "HESX1 [13]", "result": "6.56 upbm affinity estimate (log intensity, higher = more binding, comparable within an allelic series)"}
    ]},
    {"sequence": "AAATATTA", "values": [
      {"measurement": "binding signal", "setting": "HESX1 [1]", "result": "8.45 upbm affinity estimate (log intensity, higher = more binding, comparable within an allelic series)"},
      {"measurement": "binding signal", "setting": "HESX1 [3]", "result": "8.54 upbm affinity estimate (log intensity, higher = more binding, comparable within an allelic series)"}
    ]},
    {"sequence": "AGGGTATA", "values": [
      {"measurement": "binding signal", "setting": "HESX1 [1]", "result": "7.35 upbm affinity estimate (log intensity, higher = more binding, comparable within an allelic series)"},
      {"measurement": "binding signal", "setting": "HESX1 [3]", "result": "7.42 upbm affinity estimate (log intensity, higher = more binding, comparable within an allelic series)"}
    ]},
    {"sequence": "CACGGCGG", "values": [
      {"measurement": "binding signal", "setting": "HESX1 [1]", "result": "6.53 upbm affinity estimate (log intensity, higher = more binding, comparable within an allelic series)"},
      {"measurement": "binding signal", "setting": "HESX1 [3]", "result": "6.43 upbm affinity estimate (log intensity, higher = more binding, comparable within an allelic series)"},
      {"measurement": "binding signal", "setting": "HESX1 [8]", "result": "6.49 upbm affinity estimate (log intensity, higher = more binding, comparable within an allelic series)"},
      {"measurement": "binding signal", "setting": "HESX1 [10]", "result": "6.56 upbm affinity estimate (log intensity, higher = more binding, comparable within an allelic series)"},
      {"measurement": "binding signal", "setting": "HESX1 [13]", "result": "6.49 upbm affinity estimate (log intensity, higher = more binding, comparable within an allelic series)"}
    ]},
    {"sequence": "AGAGCTCT", "values": [
      {"measurement": "binding signal", "setting": "HESX1 [1]", "result": "6.34 upbm affinity estimate (log intensity, higher = more binding, comparable within an allelic series)"},
      {"measurement": "binding signal", "setting": "HESX1 [3]", "result": "6.42 upbm affinity estimate (log intensity, higher = more binding, comparable within an allelic series)"},
      {"measurement": "binding signal", "setting": "ALX1 [5]", "result": "6.52 upbm affinity estimate (log intensity, higher = more binding, comparable within an allelic series)"},
      {"measurement": "binding signal", "setting": "ALX1 [6]", "result": "6.57 upbm affinity estimate (log intensity, higher = more binding, comparable within an allelic series)"},
      {"measurement": "binding signal", "setting": "HESX1 [8]", "result": "6.48 upbm affinity estimate (log intensity, higher = more binding, comparable within an allelic series)"},
      {"measurement": "binding signal", "setting": "HESX1 [10]", "result": "6.53 upbm affinity estimate (log intensity, higher = more binding, comparable within an allelic series)"},
      {"measurement": "binding signal", "setting": "HESX1 [13]", "result": "6.38 upbm affinity estimate (log intensity, higher = more binding, comparable within an allelic series)"},
      {"measurement": "binding signal", "setting": "ALX1 [14]", "result": "6.26 upbm affinity estimate (log intensity, higher = more binding, comparable within an allelic series)"}
    ]},
    {"sequence": "ATGTTAAT", "values": [
      {"measurement": "binding signal", "setting": "HESX1 [1]", "result": "8.98 upbm affinity estimate (log intensity, higher = more binding, comparable within an allelic series)"},
      {"measurement": "binding signal", "setting": "HESX1 [3]", "result": "9.41 upbm affinity estimate (log intensity, higher = more binding, comparable within an allelic series)"}
    ]},
    {"sequence": "CCGAGGCC", "values": [
      {"measurement": "binding signal", "setting": "HESX1 [1]", "result": "6.48 upbm affinity estimate (log intensity, higher = more binding, comparable within an allelic series)"},
      {"measurement": "binding signal", "setting": "HESX1 [3]", "result": "6.46 upbm affinity estimate (log intensity, higher = more binding, comparable within an allelic series)"},
      {"measurement": "binding signal", "setting": "PROP1 [7]", "result": "6.73 upbm affinity estimate (log intensity, higher = more binding, comparable within an allelic series)"},
      {"measurement": "binding signal", "setting": "HESX1 [8]", "result": "6.41 upbm affinity estimate (log intensity, higher = more binding, comparable within an allelic series)"},
      {"measurement": "binding signal", "setting": "PROP1 [9]", "result": "6.78 upbm affinity estimate (log intensity, higher = more binding, comparable within an allelic series)"},
      {"measurement": "binding signal", "setting": "HESX1 [10]", "result": "6.44 upbm affinity estimate (log intensity, higher = more binding, comparable within an allelic series)"},
      {"measurement": "binding signal", "setting": "PROP1 [11]", "result": "6.47 upbm affinity estimate (log intensity, higher = more binding, comparable within an allelic series)"},
      {"measurement": "binding signal", "setting": "HESX1 [13]", "result": "6.42 upbm affinity estimate (log intensity, higher = more binding, comparable within an allelic series)"}
    ]},
    {"sequence": "CGGCTAGC", "values": [
      {"measurement": "binding signal", "setting": "HESX1 [1]", "result": "6.5 upbm affinity estimate (log intensity, higher = more binding, comparable within an allelic series)"},
      {"measurement": "binding signal", "setting": "PRRX1 [2]", "result": "9.18 upbm affinity estimate (log intensity, higher = more binding, comparable within an allelic series)"},
      {"measurement": "binding signal", "setting": "HESX1 [3]", "result": "6.49 upbm affinity estimate (log intensity, higher = more binding, comparable within an allelic series)"},
      {"measurement": "binding signal", "setting": "HESX1 [8]", "result": "6.39 upbm affinity estimate (log intensity, higher = more binding, comparable within an allelic series)"},
      {"measurement": "binding signal", "setting": "HESX1 [10]", "result": "6.54 upbm affinity estimate (log intensity, higher = more binding, comparable within an allelic series)"},
      {"measurement": "binding signal", "setting": "HESX1 [13]", "result": "6.45 upbm affinity estimate (log intensity, higher = more binding, comparable within an allelic series)"},
      {"measurement": "binding signal", "setting": "PRRX1 [15]", "result": "9.46 upbm affinity estimate (log intensity, higher = more binding, comparable within an allelic series)"}
    ]},
    {"sequence": "ACCAAATA", "values": [
      {"measurement": "binding signal", "setting": "HESX1 [1]", "result": "7.74 upbm affinity estimate (log intensity, higher = more binding, comparable within an allelic series)"},
      {"measurement": "binding signal", "setting": "HESX1 [3]", "result": "7.83 upbm affinity estimate (log intensity, higher = more binding, comparable within an allelic series)"},
      {"measurement": "binding signal", "setting": "HESX1 [10]", "result": "7.46 upbm affinity estimate (log intensity, higher = more binding, comparable within an allelic series)"}
    ]},
    {"sequence": "TAAATTCA", "values": [
      {"measurement": "binding signal", "setting": "HESX1 [1]", "result": "7.34 upbm affinity estimate (log intensity, higher = more binding, comparable within an allelic series)"},
      {"measurement": "binding signal", "setting": "HESX1 [3]", "result": "7.46 upbm affinity estimate (log intensity, higher = more binding, comparable within an allelic series)"}
    ]},
    {"sequence": "TAATTGTA", "values": [
      {"measurement": "binding signal", "setting": "HESX1 [1]", "result": "11.4 upbm affinity estimate (log intensity, higher = more binding, comparable within an allelic series)"},
      {"measurement": "binding signal", "setting": "HESX1 [3]", "result": "11.8 upbm affinity estimate (log intensity, higher = more binding, comparable within an allelic series)"},
      {"measurement": "binding signal", "setting": "MSX2 [4]", "result": "12.5 upbm affinity estimate (log intensity, higher = more binding, comparable within an allelic series)"},
      {"measurement": "binding signal", "setting": "HESX1 [8]", "result": "8.46 upbm affinity estimate (log intensity, higher = more binding, comparable within an allelic series)"},
      {"measurement": "binding signal", "setting": "HESX1 [10]", "result": "10.1 upbm affinity estimate (log intensity, higher = more binding, comparable within an allelic series)"},
      {"measurement": "binding signal", "setting": "MSX2 [12]", "result": "13.3 upbm affinity estimate (log intensity, higher = more binding, comparable within an allelic series)"},
      {"measurement": "binding signal", "setting": "HESX1 [13]", "result": "7.75 upbm affinity estimate (log intensity, higher = more binding, comparable within an allelic series)"}
    ]}
  ]
}
